The structures appear in SMILES notation. The campaign covered roughly 400,000 compounds. About 2,100 (0.53%) were called active. Inconclusive results (about 14%) are left out. How the calls were made is not given here. The sample as a whole holds a higher share of actives than the screen did.

The target of this test is Ataxin-2 (Homo sapiens) (UniProt Q99700). Nature of the test: qHTS for Inhibitors of ATXN expression. Format: functional. On the technique in general: Quantitative high-throughput screening tests each substance at several concentrations.
Sequence of Ataxin-2 (Homo sapiens) (Q99700 whole entry): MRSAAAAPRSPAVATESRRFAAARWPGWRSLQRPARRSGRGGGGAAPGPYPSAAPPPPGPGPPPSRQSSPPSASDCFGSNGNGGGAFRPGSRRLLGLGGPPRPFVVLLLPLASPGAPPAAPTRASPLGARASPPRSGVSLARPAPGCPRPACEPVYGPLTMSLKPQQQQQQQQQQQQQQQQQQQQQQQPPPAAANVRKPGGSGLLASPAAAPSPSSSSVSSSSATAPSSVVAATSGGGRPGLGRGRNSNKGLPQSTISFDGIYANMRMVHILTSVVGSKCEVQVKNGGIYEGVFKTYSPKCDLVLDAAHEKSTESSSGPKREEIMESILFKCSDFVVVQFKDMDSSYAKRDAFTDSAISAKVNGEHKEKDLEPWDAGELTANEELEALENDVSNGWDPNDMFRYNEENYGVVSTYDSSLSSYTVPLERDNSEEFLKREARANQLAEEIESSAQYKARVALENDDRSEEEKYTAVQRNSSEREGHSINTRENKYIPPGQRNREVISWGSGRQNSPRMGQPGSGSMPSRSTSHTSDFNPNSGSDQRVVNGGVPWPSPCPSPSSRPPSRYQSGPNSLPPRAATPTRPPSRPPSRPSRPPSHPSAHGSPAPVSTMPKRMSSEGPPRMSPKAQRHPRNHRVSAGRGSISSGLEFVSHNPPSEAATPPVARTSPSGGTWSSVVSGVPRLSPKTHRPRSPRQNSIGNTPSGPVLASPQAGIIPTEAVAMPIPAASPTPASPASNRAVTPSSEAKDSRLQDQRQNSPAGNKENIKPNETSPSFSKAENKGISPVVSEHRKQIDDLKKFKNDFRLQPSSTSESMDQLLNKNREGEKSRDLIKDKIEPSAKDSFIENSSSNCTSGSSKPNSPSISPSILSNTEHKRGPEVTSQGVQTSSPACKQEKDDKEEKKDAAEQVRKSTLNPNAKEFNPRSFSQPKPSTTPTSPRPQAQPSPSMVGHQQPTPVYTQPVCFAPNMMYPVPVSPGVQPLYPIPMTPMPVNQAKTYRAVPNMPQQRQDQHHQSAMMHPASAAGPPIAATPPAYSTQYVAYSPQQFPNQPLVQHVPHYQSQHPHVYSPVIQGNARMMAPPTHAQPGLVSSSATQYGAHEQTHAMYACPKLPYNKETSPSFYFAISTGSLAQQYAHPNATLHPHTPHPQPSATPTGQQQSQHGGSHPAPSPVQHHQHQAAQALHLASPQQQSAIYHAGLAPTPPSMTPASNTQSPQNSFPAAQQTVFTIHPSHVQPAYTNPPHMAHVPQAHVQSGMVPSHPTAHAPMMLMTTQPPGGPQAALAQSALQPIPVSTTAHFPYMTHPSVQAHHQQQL
Take `CN1C(=O)/C(=N\c2ccc(Cl)cc2)c2c3ccccc3c(O)c3cccc1c23`: the Potency result is “inactive”. On to `Cc1ccc(-c2nc3ncccc3o2)cc1N`, for which the Potency entry was “inactive”. As for `CCOC(=O)N1CCN(S(=O)(=O)N2CCCC(C(=O)NCCc3ccc(Cl)cc3)C2)CC1` (centres undefined), the entry is “inactive”; as for `COc1ccc(C2c3c(ncn(CCN4CCOCC4)c3=N)Oc3ccc4ccccc4c32)cc1OC` (centres undefined), 14.1 µM (active); as for `COc1ccc(C2C=C(C)Nc3nc4ccccc4n32)cc1` (centres undefined), “inactive”. Next, `COc1ccccc1N1C(=O)CC(N(O)c2ccccc2)C1=O` (centres undefined): “inactive”; `CCn1nc(NC(=O)c2ccco2)c2cc3cc(C)ccc3nc21`: “inactive”; `NC[C@H](Cc1ccccc1)NCCc1cc(C(F)(F)F)cc(C(F)(F)F)c1`: 39.8 µM (active). Next, `Cc1cccc(NC(=O)c2[nH]cnc2C(=O)N[C@@H](Cc2ccccc2)C(=O)OC(C)(C)C)c1`: 39.8 µM (active); `Nc1c(Cl)c(Cl)nc(C(=O)OCC(=O)NCc2ccccc2)c1Cl`: “inactive”; `CN(C)c1ncc(C2=C(Cl)C(=O)C(N3CCCC3)=C(Cl)C2=O)s1`: 25.1 µM (active).

Regarding `O=C(NOC(=O)c1c(F)cccc1Cl)c1ccc(Cl)c(Cl)c1`, the Potency entry was “inactive”.

Take `Cc1cnc(NC(=O)CSc2nnc3ncccn23)s1`: the Potency result is “inactive”.

Regarding `CC(C)Cc1ccc(C(C)C(=O)Nc2ncccn2)cc1` (centres undefined), the Potency entry is “inactive”. Next, `Cc1c(O)ccc2c(CC(=O)N[C@@H](Cc3ccc(O)cc3)C(=O)O)cc(=O)oc12`: “inactive”.

`COc1ccc(Cl)cc1NC(=O)CCS(=O)(=O)c1cccc2nonc12`: the Potency entry is “inactive”.

`O=c1c(-c2nc3ccccc3s2)cccn1Cc1ccccc1`: the Potency result was “inactive”. As for `COc1ccc(Nc2cc(C)c3cc(NC(=O)Cc4c(F)cccc4Cl)ccc3n2)cc1`, the entry is “inactive”; as for `Cc1cc(S(=O)(=O)Nc2cccc(-c3ccc(N4CCOCC4)nn3)c2)c(C)cc1Cl`, 39.8 µM (active); as for `Cc1ccc2nc(N3CCN(C(=O)CCCC(=O)O)CC3)nc(-c3ccccc3)c2c1`, “inactive”. As for `O=C(NCc1ccccc1)C(=O)NCC1OCCN1S(=O)(=O)c1ccc2c(c1)OCCO2` (centres undefined), the entry is “inactive”; as for `COc1ccc(OCC(=O)Nc2nccs2)cc1`, “inactive”.

As for `CCOC(=O)/C(C#N)=C(C)/C=C1\Sc2ccccc2N1CC`, the Potency result was “inactive”. Consider `CCCNC(=O)/C=C/C(=O)O`, for which the Potency entry is “inactive”. As to `O=C(NCc1ccccn1)C(=O)C1C(=O)Nc2ccccc21` (centres undefined), the Potency entry is “inactive”.

As to `CC(=O)Nc1ccc(NC(=O)c2cc(=O)c3ccc(C)cc3o2)cc1`, the Potency result is “inactive”. As for `Cc1cc(OCC(=O)OCC(=O)NCC2CCCO2)ccc1Cl` (centres undefined), the entry is “inactive”. As for `COc1ccccc1NC(=O)N(C)C[C@@H]1OCc2ccccc2-c2c(n(C)c3ccccc23)C(=O)N([C@H](C)CO)C[C@@H]1C`, the figure is 35.5 µM (active); as for `CC(=O)Cc1cc(O)c2ccccc2c1OC(=O)c1ccccc1`, “inactive”; as for `Fc1cccc(CNCc2ccc3c(c2)OCO3)c1`, “inactive”. Next, `CCCc1nnc(NC(=O)c2nc(S(=O)(=O)Cc3cccc(C)c3)ncc2Cl)s1`: 35.5 µM (active); `Cc1cccc2c(C(=O)O)c3cccc(C)c3nc12`: “inactive”.

Consider `Cc1cccc(C2=NN(c3ccccc3)[C@H](CO)[C@H]2c2ccc(Cl)cc2)c1`, for which the Potency entry was “inactive”.

Take `COc1ccccc1-c1noc(CSc2nnc(Cc3ccccc3)n2-c2ccc(C)c(C)c2)n1`: the Potency is 35.5 µM (active). With `COc1cc2nc(/C=C/c3ccc(N(C)C)cc3)sc2cc1SC`, the Potency result is “inactive”.

As to `CC/N=C1/S/C(=C/c2ccc(-c3ccc(F)cc3)o2)C(=O)N1CC`, the Potency entry is “inactive”. Next, `CCOc1ccc(-c2nnn(CCC#N)n2)cc1OC`: “inactive”; `O=C(CN(CCc1ccccc1)C(=O)c1csnn1)NCc1ccc(F)cc1`: “inactive”; `CNc1ccc(N=Nc2cc[n+]([O-])cc2C)cc1C`: 28.2 µM (active). For `O=C(O)c1ccc(-n2cc(-c3cc4ccccc4oc3=O)nc2S)cc1`, the Potency entry is “inactive”. Next, `NS(=O)(=O)c1ccc(CCNS(=O)(=O)c2ccc(Cl)s2)cc1`: “inactive”. As for `Cn1cc(/C=N/Nc2ccccc2)c2ccccc21`, the entry is “inactive”.

Regarding `O=C(c1ccc(Cl)cc1)C(CN1CCCC1)c1ccccc1` (centres undefined), the Potency is 22.4 µM (active). Consider `OCC1(CCc2ccccc2)CCN(Cc2cccn2-c2cccnc2)CC1`, for which the Potency result is “inactive”.

For the compound `CCCCN(CCCC)CC(O)Cn1c2ccccc2c(=O)c2ccccc21` (centres undefined), the Potency result is “inactive”. Next, `O=C(Nc1ccc(S(=O)(=O)Nc2cnc3ccccc3n2)cc1)c1ccc([N+](=O)[O-])cc1Cl`: “inactive”; `Cn1c(C(=O)NC2CCCCC2)cc2c(=O)n3ccccc3nc21`: “inactive”.

Take `Oc1cc(CSc2ccc(Cl)cc2)nc(-c2ccccn2)n1`: the Potency is 1.41 µM (active). Next, `CCCCc1c(-c2ccccc2OC)ncn1CCc1cccc(Cl)c1`: 31.6 µM (active). Next, `CC1C/C(=C\c2cccnc2)C(=O)/C(=C/c2cccnc2)C1` (centres undefined): 11.2 µM (active); `Cc1noc(C)c1COc1ccc(C(=O)OCC(=O)Nc2ccc(S(N)(=O)=O)cc2)cc1`: “inactive”. In the case of `CSCCC(=O)N(C)CC1CCCN(CCc2cccc(C(F)(F)F)c2)C1` (centres undefined), the Potency result was “inactive”. Next, `CCCN1C(=O)c2cccc3c(N4CCCCC4)ccc(c23)C1=O`: “inactive”; `CCc1nc2ccc(C(=O)Nc3cc(-c4ccccc4)ccc3OC)cn2c1N(CC)CCN(C)C`: 39.8 µM (active).

In the case of `O=C(CNC(=O)c1ccc(Cl)cc1)Nc1ccccc1C(F)(F)F`, the Potency result is “inactive”. Next, `CC(C)C1C(=O)N(Cc2cn(CCC3OCCCO3)nn2)CCS(=O)(=O)N1Cc1ccc(-c2ccc(Cl)c(Cl)c2)cc1` (centres undefined): 31.6 µM (active); `CC(C)CNC(=O)COC(=O)c1c2c(nc3ccccc13)/C(=C\c1cccs1)CC2`: “inactive”. Next, `O=C1OC(c2ccccc2)(c2cc(Br)ccc2O)c2ccccc21` (centres undefined): 35.5 µM (active); `CCCCNC(=O)COC(=O)c1c2c(nc3ccccc13)/C(=C/c1cccs1)CC2`: “inactive”; `Cc1cc(C)c2c(N)c(C(=O)N/N=C/c3cccnc3)sc2n1`: “inactive”. With `COc1ccc(/C=C(\C)C(=O)c2c(C)cc(C)nc2O)cc1`, the Potency result was “inactive”. Next, `CC1CCCCC12NC(=O)N(CC(=O)OCc1cccc(F)c1)C2=O` (centres undefined): “inactive”; `O=C(NCc1ccc(Cl)cc1)C1CCCN(C(=O)c2ccc(Cl)cc2)C1` (centres undefined): “inactive”; `CC1=CC2=NC(=O)/C(=C/c3coc4ccc(Cl)cc4c3=O)C(=N)N2O1`: “inactive”. `COC1=CC(=O)C(C2CC(=O)c3c(O)cc(O)cc3O2)=CC1=O` (centres undefined): the Potency was 33.6 µM (active).

With `COc1cccc(/C=N/n2c(SC)nnc2-c2ccccc2)c1O`, the Potency result is “inactive”. As for `Cc1cccc2cc3c(N)c(C(=O)N4CCc5ccccc54)sc3nc12`, the entry is “inactive”; as for `CCCCc1c(-c2ccc(F)cc2F)ncn1CCc1ccccc1OC`, 35.5 µM (active); as for `CNC(=O)c1cc2c(=O)n3cc(C)ccc3nc2n(C(C)C)c1=N`, “inactive”.

The values above are taken from ChEMBL document CHEMBL1201862, “PubChem BioAssay data set” (2004).
